Active and inactive are the calls of the source. The call rests on the fitted dose curve; in most records, active means well fitted activation curve with a large enough effect; inconclusive means small, poorly fitted or top-dose-only effect; inactive means flat fitted curve, though single readings scatter.

The experiment is described as follows: Cellular Toxicity (caspase-3) Mesangial (AID 660).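 Further: cells exposed to compound for 16 h before the caspase read.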 The following applies: mesangial cells, normalized: DMSO 0%, 100 µM tamoxifen 100%; series mostly up to 91.7 µM. An excerpt: NIH Chemical Genomics Center [NCGC]
NIH Molecular Libraries Screening Centers Network [MLSCN]
National Institutes of Environmental Health Sciences [NIEHS]
National Toxicology Program [NTP]
We have developed a 1536-well cell-based assay for quantitative high throughput screening (qHTS) against a number of cell lines to determine in vitro caspase 3/7 of small molecules. This particular assay uses the mesangial cell line which is derived from normal human renal glomeruli.
NCGC Assay Protocol Summary:
The Caspase-Glo 3/7 assay (Promega) is a homogeneous method to measure caspase-3 and caspase-7 activities in cultured cells. The quantitation of caspase 3/7 activity is based on the cleavage of a peptide-aminoluciferin substrate. After caspase cleaves the substrate the free aminoluciferin is liberated and serves as the substrate of luciferase, which generates the light. The luminescent signal is proportional to amount of caspase 3/7 activity present.
Using the Caspase-Glo 3/7 assay, the amount of caspase 3/7 activity was measured in the mesangial cell line with complete culture medium following compound treatment for 16 hours. The assay was performed in opaque white 1536-well plates. In the screen, tamoxifen and doxorubicin were used as positive controls. Library compounds were measured for their ability to cause the activation of caspase 3/7 in the cell line, as reflected by an increase in luminescence signal, in a concentration-dependent manner. Data were normalized to the controls for basal activity (DMSO only) and 100% stimulation (100 uM tamoxifen). AC50 values were determined from concentration-response data modeled with the standard Hill equation.
qHTS protocol for caspase 3/7 assay in mesangial cell line
[Step] [Parameter] [Value] [Description]
1. Reagent; 5 uL; 1000 mesangial cells/well
2. Time; 5 hr; 37 °C incubation
4. Controls; 23 nL; Tamoxifen 0.23 uM to 100 uM & doxorubicin 7.0 pM to 100 uM
5. Time; 16 hr; 37 °C incubation
6. Reagent; 5 uL; Caspase-Glo 3/7 reagent
7. Time; 20 min; Room Temperature
8. Detection; Luminescence; Viewlux plate reader
Keywords: caspase 3/7, apoptosis, mesangial cell line, luminescence, NTPHTS, NTPHTS_NCGC, NIEHS, EPA, DSSTox, MLSMR, MLSCN, NIH Roadmap, qHTS, NCGC
Turning to `CCCC(C)(COC(N)=O)COC(=O)NC(C)C` (stereo not given), the result was inactive. On to `CNCC(O)c1ccc(O)cc1` (stereo not given), for which the result was inactive. For the compound `NCC(O)c1ccc(O)cc1` (stereo not given), the compound was called inactive.

Take `Oc1ccc(Cl)cc1Cc1ccccc1`: the result was inactive. The result for `Oc1ccccc1-c1ccccc1` reads “inactive”; that for `C[C@]12C/C(=C/O)C(=O)C[C@@H]1CC[C@@H]1[C@@H]2CC[C@@]2(C)[C@H]1CC[C@]2(C)O`, “inactive”.

For the compound `c1ccc2c(c1)Nc1ccccc1S2`, the result was inactive. With `CCOP(=S)(OCC)Oc1cc(C)nc(C(C)C)n1`, the compound was classed as inactive. The result for `OCCOc1ccccc1` reads “inactive”; that for `Clc1ccc(COC(Cn2ccnc2)c2ccc(Cl)cc2Cl)cc1` (stereo not given), “inactive”.

Source of the values: PubChem BioAssay (NCATS).
